Measured values from PubChem BioAssay (NCI).
This is part of a sample that, as a whole, favours compounds with a hit. Of some 83,000 tested, about 20% had one in any assay.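 The endpoint reported here, percent growth, reads 100 for growth as untreated, 0 for no net growth and -100 for all cells dead.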 Values without a mark were called inactive. Active and inactive are the calls of the source. The calls were made as follows: active = growth percent below 10; inactive = the rest.

Tests used:
Experiment in all cases: NCI-60 one-dose screen, 48 h (100 = growth as untreated, 0 = no growth, -100 = all killed)
[1] = system: NCI-H23 lung; settings: 10 µM unless noted
[2] = system: NCI-H226 lung; settings: 10 µM unless noted
[3] = system: NCI-H322M lung; settings: 10 µM unless noted
[4] = system: HOP-62 NSCLC; settings: 10 µM unless noted
[5] = system: NCI-H460 lung; settings: 10 µM unless noted
[6] = system: HOP-92 NSCLC; settings: 10 µM unless noted
[7] = system: NCI-H522 lung; settings: 10 µM unless noted
[8] = system: A549/ATCC NSCLC; settings: 10 µM unless noted
[9] = system: 786-0 renal; settings: 10 µM unless noted
[10] = system: COLO 205 colon; settings: 10 µM unless noted
[11] = system: DU-145 prostate; settings: 10 µM unless noted
[12] = system: K-562 leukemia; settings: 10 µM unless noted
[13] = system: MALME-3M melanoma; settings: 10 µM unless noted
[14] = system: MDA-MB-231 breast; settings: 10 µM unless noted
[15] = system: RXF 393 renal; settings: 10 µM unless noted
[16] = system: SF-268 CNS; settings: 10 µM unless noted
[17] = system: SF-295 CNS; settings: 10 µM unless noted
[18] = system: SF-539 CNS; settings: 10 µM unless noted
[19] = system: UACC-257 melanoma; settings: 10 µM
[20] = system: M14 melanoma; settings: 10 µM unless noted

SMILES | growth [1] | growth [2] | growth [3] [%] | growth [4] | growth [5] | growth [6] | growth [7] | growth [8] | growth [9] | growth [10] | growth [11] [%] | growth [12] [%] | growth [13] | growth [14] | growth [15] | growth [16] | growth [17] | growth [18] | growth [19] | growth [20]
O=C(Nc1ccc(Cl)cc1)c1cc(-c2ccc(F)cc2)c2sc(=O)[nH]c2n1 | 5.26% (active) | 11.6% | 13.2 | 6.64% (active) | 1.4% (active) | -24.2% (active) | 3.59% (active) | 12.2% | 14.5% | 8.8% (active) | 24.2 | 10.6 | 4.01% (active) | 5.74% (active) | 5.27% (active) | 23.6% | 9.57% (active) | -4.01% (active) | -8.82% (active) | 13.9%
Nc1c(C(=O)Nc2ccccc2)sc2nc3c(cc12)CCC3 | 87.9% | 85.3% | 101 | 96.4% | 91% | 55.6% | 83.9% | 91.2% | 101% | 108% | 96.8 | 35.4 | 77.9% | 80.7% | 95.4% | 94% | 106% | 80.2% | 90.5% | 69.7%
O=C(/C=C/c1ccccc1)n1c(-c2ccc(Cl)cc2)nc2ccccc21 | -24.5% (active) | -55.3% (active) | 45 | -48.8% (active) | 0.538% (active) | -39.4% (active) | -72.4% (active) | -4.99% (active) | -17.7% (active) | -60.8% (active) | 11.1 | 39.8 | 15.9% | -26.5% (active) | -65.2% (active) | -11.9% (active) | -52% (active) | -48.4% (active) | -64.4% (active) | -37.3% (active)
CCN(CC)P(=O)(N(CC)CC)N(CCCSC/C=C(\C)CC/C=C(\C)CCC=C(C)C)CCCN1CCN(C)CC1 | 110% | 96.9% | 108 | 106% | 101% | 82.4% | 91.6% | 87.6% | 101% | 105% | 106 | 71.8 | 98.7% | 111% | 91.3% | 102% | 96.4% | 106% | 110% | 107%
O=C(N/N=C/c1c(Cl)cccc1Cl)c1ccccc1Nc1ccnc(C(F)(F)F)c1 | 46% | 65.2% | 58.6 | 67.2% | 36.1% | 71.5% | 52.6% | 49.2% | 75% | 94.7% | 109 | 78.4 | 81% | 73.8% | 49.3% | 73.2% | 72.9% | 86.6% | 60.4% | 71.6%
O=S(=O)(NCCCNc1nccc(-c2c(-c3ccccc3)nc3sccn23)n1)c1ccc(F)cc1 | 38% | 24.2% | 68.3 | 89% | 47.9% | 86.9% | 38.4% | 43.6% | 44.8% | 17.9% | 44.8 | 26.4 | 67.9% | 58.4% | 47.2% | 51% | 29.8% | 82% | 71.3% | 35%
COc1cc(Cn2c(SCCC(=O)Nc3ccc(F)cc3)nc3ccccc3c2=O)cc(OC)c1OC | 90.5% | 79% | 81.1 | 82.7% | 96.8% | 55.1% | 53.8% | 83.5% | 90.5% | 95.8% | 101 | 70.8 | 91.7% | 65.9% | 74.3% | 80.9% | 88.2% | 84.2% | 93.2% | 93%
Nc1c(C(=O)Nc2c(Cl)cccc2Cl)sc2nc3c(cc12)CCCCC3 | 78.4% | 61.8% | 85.4 | 53.9% | 54.9% | 59.4% | 40.1% | 50.3% | 59.8% | 45.3% | 70.4 | 24.1 | 61.5% | 63.4% | 3.29% (active) | 60.5% | 54.4% | 38.2% | 50.7% | 43.8%
